Results filed as inconclusive are left out. Unmarked numbers belong to inactive results. Calls follow the shape of the dose curve; as a rule, active = well fitted activation curve with a large enough effect; inconclusive = small, poorly fitted or top-dose-only effect; inactive = no such curve, though single readings can be large or run the other way.
% is scaled to controls: 0 for no effect and ±100 for the full control effect.

The target of this experiment is Rap guanine nucleotide exchange factor 4 (Homo sapiens) (UniProt Q8WZA2). Kind of experiment: Confirmatory qHTS for agonist of cAMP-regulated guanine nucleotide exchange factor 4 (EPAC2) (AID 1645884). Also: nearly all actives have a fitted effect of over 65% in size. The conditions noted are these: EPAC2 GEF activity, Rap1B-BODIPY-GDP fluorescence; series mostly up to 154 µM; activation: at the top concentration. A general note: qHTS replaces the single test concentration by a dilution series.
Rap guanine nucleotide exchange factor 4 (Homo sapiens), sequence (Q8WZA2 whole entry, looked up): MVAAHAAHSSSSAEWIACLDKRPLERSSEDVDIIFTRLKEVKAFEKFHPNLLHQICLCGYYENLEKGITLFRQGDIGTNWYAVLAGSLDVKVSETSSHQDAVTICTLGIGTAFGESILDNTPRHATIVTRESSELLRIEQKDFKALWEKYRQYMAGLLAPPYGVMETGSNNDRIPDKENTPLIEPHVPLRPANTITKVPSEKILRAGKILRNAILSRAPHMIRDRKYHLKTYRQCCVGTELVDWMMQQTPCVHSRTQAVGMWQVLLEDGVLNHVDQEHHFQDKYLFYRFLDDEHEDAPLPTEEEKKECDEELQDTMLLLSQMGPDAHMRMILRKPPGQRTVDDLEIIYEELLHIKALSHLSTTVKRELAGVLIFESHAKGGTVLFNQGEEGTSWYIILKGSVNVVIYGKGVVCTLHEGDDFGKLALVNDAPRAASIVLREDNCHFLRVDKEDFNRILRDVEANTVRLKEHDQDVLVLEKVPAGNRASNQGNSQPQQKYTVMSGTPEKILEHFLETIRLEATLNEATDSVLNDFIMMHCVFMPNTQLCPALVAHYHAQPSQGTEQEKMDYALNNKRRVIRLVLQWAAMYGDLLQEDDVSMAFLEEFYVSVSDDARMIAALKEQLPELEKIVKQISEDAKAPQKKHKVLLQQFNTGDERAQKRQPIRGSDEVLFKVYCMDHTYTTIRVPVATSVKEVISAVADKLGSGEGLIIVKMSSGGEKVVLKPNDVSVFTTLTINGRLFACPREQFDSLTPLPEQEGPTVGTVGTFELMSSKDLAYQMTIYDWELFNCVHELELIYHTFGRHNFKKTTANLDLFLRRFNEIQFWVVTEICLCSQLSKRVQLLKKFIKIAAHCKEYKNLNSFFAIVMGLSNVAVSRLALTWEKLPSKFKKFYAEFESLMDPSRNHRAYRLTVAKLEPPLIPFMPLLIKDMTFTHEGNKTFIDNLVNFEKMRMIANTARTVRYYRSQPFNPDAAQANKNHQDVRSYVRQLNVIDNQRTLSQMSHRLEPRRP
Turning to `CCCCCC(=O)N1c2ccccc2C(C)(c2ccccc2)CC1(C)C` (stereo unspecified), the “activation” value is 5.29% [at 83.8 µM, percent relative to cAMP agonist control].
As for `CCCCn1c(CNC(=O)C23CC4CC(CC(C4)C2)C3)nnc1SCC(=O)Nc1nnc(C)s1`, the figure is 3.57% [at 17.1 µM, percent relative to cAMP agonist control]; as for `O=S(=O)(c1ccc2nc(-c3ccco3)c(-c3ccco3)nc2c1)N1CCOCC1`, 6.85% [at 17.1 µM, percent relative to cAMP agonist control]; as for `CC(C)(C)Cc1c(-c2ccco2)nc2ccc(Cl)cn12`, 1.87% [at 17.1 µM, percent relative to cAMP agonist control].
As for `CC1CN(C(=O)c2ccc(-c3cccc(C(F)(F)F)c3)o2)CC(C)O1` (stereo unspecified), the figure is 6.74% [at 17.1 µM, percent relative to cAMP agonist control]; as for `O=C(CSc1nccn1Cc1ccc(Cl)cc1)Nc1ccc2c(c1)OCO2`, -16.4% [at 83.8 µM, percent relative to cAMP agonist control].
On to `FC(F)(F)c1cccc(CN2CCC(c3cc(-c4cccs4)n[nH]3)CC2)c1`, for which the “activation” value was -13.6%.
The figure for `O=C(COC(=O)c1cccc(NS(=O)(=O)c2ccc(F)c(F)c2)c1)NC(=O)NC1CCCC1` is -14.9%; for `O=C(NCc1ccc(OC(F)(F)F)cc1)C1CC(c2ccccc2C(F)(F)F)=NO1` (stereo unspecified) it is 4.05% [at 17.1 µM, percent relative to cAMP agonist control].
The figure for `Cc1cc2c(cc1C)C(c1ccccc1OC(C)C)CC(=O)N2` (stereo unspecified) is -0.777%; for `CCN(Cc1ccccc1)S(=O)(=O)c1cc2c3c(c1)CCN3C(=O)CC2` it is 0.922% [at 17.1 µM, percent relative to cAMP agonist control].

The record behind these values is PubChem BioAssay (NCATS).
